According to the supplement of paper PMC10338343:
± gives the standard deviation.

Key:
[1] = system: MILI (PIWIL2) piRISC loaded with piRNA #1 (26 nt); experiment: pre-steady-state target cleavage rate (min^-1); guide: piRNA #1 5'p-UGAGGUAGUAGGUUGUAUAGUAUCCA; higher = faster piRNA-guided slicing of the target; settings: auxiliary factor: 500 nM mouse GTSF1
How it was run: (§1)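 In Cleave-'n-Seq, a transcribed, DNA-blocked target RNA library (0.1 nM) was combined with 1 nM active affinity-purified piRISC bearing one synthetic guide, with or without 500 nM GTSF1 partner protein. Reactions ran in HEPES–potassium acetate buffer at 33 °C for 0–8 or 0–960 min. Uncleaved targets were sequenced and normalised to depth and to weakly complementary targets, three trials were pooled, and k3 was capped at 0.0001 min^-1. The pre-steady-state cleavage rate was obtained by fitting a burst-and-steady-state model.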

[2] = system: EfPiwi piRISC loaded with piRNA #1 (26 nt); experiment: pre-steady-state target cleavage rate (min^-1); auxiliary factor: 500 nM Ephydatia muelleri Gtsf1; guide: piRNA #1 5'p-UGAGGUAGUAGGUUGUAUAGUAUCCA; MIWI and MILI are mouse PIWI proteins and EfPiwi is from a freshwater sponge; tags in brackets are library labels; higher = faster piRNA-guided slicing of the target
How it was run: as §1

| Sequence | pre-steady-state target cleavage rate [1] | pre-steady-state target cleavage rate [2] |
| --- | --- | --- |
| GGAGAGGAUACAAUACAACCUACUAGCUCA | 0.068 ± 0.011 | 0.00253 ± 0.0018 |
| GGAGACCAUACUAACAACCUACUACCUCA | 0.114 ± 0.019 | 0.00859 ± 0.0041 |
| GGAGACCAUACUAUACAACCUAGUUCCUCA | 0.0546 ± 0.018 | 0.00549 ± 0.0029 |
| GGAGACCAUUCUAUACAACCUACUUCCUCA | 0.0522 ± 0.0086 | 0.00372 ± 0.0035 |
| GGAGACCUUACUAUACAACCUACUGCCUCA | 0.0872 ± 0.011 | 0.00661 ± 0.0029 |
| GGAGACGAUACUUUACAACCUACUACCUCA | 0.189 ± 0.013 | 0.00691 ± 0.0033 |
| GGAGACCUAACUAUACAACCUACUACCUCU [g2:g21:cont:t1U] | 0.152 ± 0.025 | 0.915 ± 0.29 |
| GGAGUGGAUACUAUACAACCUAAUACCUCA | 0.0398 ± 0.0071 | 0.00389 ± 0.0016 |
| GGAGACCAUACUAUACAACCUACGACCUCA | 0.137 ± 0.018 | 0.00282 ± 0.0019 |
| GGAGACCAUACUAUAUAACCUACUACCUCA | 0.155 ± 0.016 | 0.00757 ± 0.0042 |
| GGAGACCUAUGAAGUACAACCUACUACCUCA | 0.00594 ± 0.0028 | 0.00479 ± 0.0035 |
| GGAGAGGAUACUAUACAACCUACUACCUAA | 0.125 ± 0.011 | 0.0131 ± 0.0058 |
| GGAGGGGAUACUAUACAACCUACUACCUCA | 0.203 ± 0.0091 | 0.209 ± 0.067 |
| GGAGAGGAUACUAUUCAACCUACUAGCUCA | 0.063 ± 0.014 | 0.00239 ± 0.0015 |
| GGAGACCAUACUAUACAACCUUCUACCACA | 0.00753 ± 0.0037 | 0.00301 ± 0.0027 |
| GGAGAGGAUACGAUACAACCUACUACCUCA | 0.166 ± 0.011 | 0.00899 ± 0.0037 |
| GGAGACCUUACUAUACAACCUAGUACCACA | 0.00907 ± 0.0036 | 0.00255 ± 0.0023 |
| GGAGUGGGAUACUAUACAACCUACUACCUCA | 0.204 ± 0.011 | 0.143 ± 0.046 |
| GGAGUGGAUACUAUACAACGUACUACCACA | 0.0255 ± 0.0047 | 0.00371 ± 0.00099 |
| GGAGACCUUACUAUACAACCUGCUACCUCA | 0.0466 ± 0.0081 | 0.0174 ± 0.0079 |
